# Measured values reported in PubChem BioAssay.
# Activity calls are given as the source filed them. Unless noted, how the calls were made is not given here.
# Assays:
# [1] = system: XIP peptide (Xip251-270) binding; assay: small-molecule binders of XIP peptide, primary screen, biochemical, small-molecule microarray, fluorescence 635/667 nm, 0.1 µg/mL protein (AID 1182); conditions: fluorescent protein binding, 635 nm, higher = more signal, called active from +8 up or from −8 down
# XIP peptide (Xip251-270) = assay: small-molecule binders of XIP peptide, primary screen, biochemical, small-molecule microarray, fluorescence 635/667 nm, 0.5 µg/mL protein (AID 1183); conditions: small-molecule microarray binding, fluorescence 635 nm; higher = more signal
# [2] = Plasmodium falciparum growth inhibition, primary screen, strain 3D7, DAPI fluorescence, 100 nL (AID 1184);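 further: parasites grown inside human red blood cells in medium with human serum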; conditions: P. falciparum 3D7 growth, 3 d, higher = more signal
# [3] = target: Homeobox protein Hox-A13 (Mus musculus) (UniProt Q62424); assay: inhibitors of HoxA13-DNA binding, primary screen, biochemical, fluorescence polarization, labeled oligonucleotide (AID 1185); conditions: 15 min, higher = more signal, called active from +8 up or from −8 down
# Sequence of Homeobox protein Hox-A13 (Mus musculus) (Q62424 whole entry, looked up): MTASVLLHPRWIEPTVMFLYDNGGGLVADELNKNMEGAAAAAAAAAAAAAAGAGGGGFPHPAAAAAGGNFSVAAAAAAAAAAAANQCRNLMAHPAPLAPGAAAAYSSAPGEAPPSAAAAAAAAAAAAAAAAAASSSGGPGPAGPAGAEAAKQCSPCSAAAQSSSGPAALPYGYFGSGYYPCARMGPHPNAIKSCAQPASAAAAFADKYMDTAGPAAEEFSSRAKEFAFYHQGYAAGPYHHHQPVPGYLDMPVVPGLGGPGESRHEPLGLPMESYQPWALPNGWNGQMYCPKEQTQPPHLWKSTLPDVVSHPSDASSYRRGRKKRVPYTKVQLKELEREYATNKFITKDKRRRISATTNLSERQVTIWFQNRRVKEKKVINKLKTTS
# [4] = inhibitors of hydroxyurea-induced Chk1 phosphorylation, primary screen, imaging, HeLa, phospho-Chk1 antibody, percent positive cells (AID 1186); conditions: hydroxyurea-induced phospho-Chk1 immunofluorescence imaging, higher = more signal
# [5] = inhibitors of hydroxyurea-induced Chk1 phosphorylation, primary screen, imaging, HeLa, phospho-Chk1 nuclear intensity (AID 1187); conditions: hydroxyurea-induced phospho-Chk1 immunofluorescence imaging, higher = more signal
Structure (SMILES),composite z-score [1],composite z-score (XIP peptide (Xip251-270)),z-score [2],z-score [3],z-score [4],z-score [5]
CCCCC=C[C@@H](NC(=O)c1ccco1)c1ccccc1,0.193 (inactive),0.511,-1.19,-0.806 (inactive),-0.164 (inactive),-0.7 (inactive)
C[C@]1(C(=O)NCc2ccccc2)c2ccccc2C(=O)N(Cc2cc(F)cc(C(F)(F)F)c2)[C@H]1c1ccc(CO)cc1,0.753 (inactive),0.518,-0.327,-3.43 (inactive),-0.603 (inactive),-0.552 (inactive)
CCCNC(=O)[C@@H]1c2ccccc2C(=O)N(Cc2ccccc2)[C@H]1c1ccc(CO)cc1,0.838 (inactive),0.312,-1.62,-2.71 (inactive),0.0089 (inactive),-0.142 (inactive)
C=CCC(OC(C)=O)[C@@H]1[C@@H](N(Cc2cc3ccccc3o2)C(=O)c2ccc(C)cc2)c2cc(OCCCO)ccc2N1C(=O)c1ccc2ccccc2c1 (some centres undefined),-0.014 (inactive),-0.152,-0.585,-1.33 (inactive),-0.252 (inactive),0.0758 (inactive)
COc1ccc(C(=O)Nc2cccc(CN3C(=O)[C@@]4(O[C@@H](CCn5cc(CCO)nn5)[C@H]([Si](C)(C)c5ccc(OC)cc5)[C@H]4C)c4ccccc43)c2)cc1,0.201 (inactive),0.393,-2.65,-3.85 (inactive),0.103 (inactive),0.199 (inactive)
COc1cc2c(cc1O)C(C)N(Cc1cccc(OC(F)(F)F)c1)CC2 (centres undefined),0.714 (inactive),0.907,-2.03,-3.46 (inactive),0.0708 (inactive),-0.033 (inactive)
C=C[C@H](COC(C)=O)N(Cc1ccc(OC(C)=O)c(OC)c1)S(=O)(=O)c1ccc(Br)cc1,0.353 (inactive),0.713,0.371,-5.58 (inactive),-0.245 (inactive),-0.314 (inactive)
C=CC[C@@]1(C(=O)O)N=C(c2ccc(OCCCO)cc2)O[C@@H]1c1ccccc1N=[N+]=[N-],0.926 (inactive),0.823,-0.814,-6.19 (inactive),0.103 (inactive),-0.0861 (inactive)
COCCOC(=O)N1C(=O)[C@@]2(c3cc(C#CCCO)ccc31)[C@H](c1ccc(O)cc1)N1[C@H](c3ccccc3)[C@H](c3ccccc3)OC(=O)[C@H]1[C@@H]2C(N)=O,0.599 (inactive),0.77,-0.662,-5.33 (inactive),-0.296 (inactive),-0.841 (inactive)
COCCOC(=O)N1C(=O)[C@@]2(c3cc(C#CCCO)ccc31)[C@H](C(=O)NC[C@H](O)c1ccccc1)[C@H]1C(=O)O[C@H](c3ccccc3)[C@H](c3ccccc3)N1[C@@H]2c1ccc(O)cc1,-0.246 (inactive),0.692,0.363,-3.53 (inactive),-0.392 (inactive),-0.542 (inactive)
COC(=O)c1ccc(C23CC2(C(NP(=O)(c2ccccc2)c2ccccc2)c2ccccc2)C3)cc1 (centres undefined),0.946 (inactive),0.474,-1.35,-3.76 (inactive),-1.54 (inactive),-1.34 (inactive)
CCOC(=O)C1=C[C@@H](C(C)C)N(S(=O)(=O)c2ccc(C)cc2)[C@H]1c1ccc(C(C)C)cc1,0.306 (inactive),-0.109,-1.46,-0.549 (inactive),0.25 (inactive),0.478 (inactive)
COC(=O)[C@@]1(Cc2ccc(OC)cc2)[C@H]2c3cc(C(=O)N4CCCC4)n(Cc4ccccn4)c3C[C@H]2CN1C(=O)c1ccccc1,-0.22 (inactive),0.329,-1.43,-5.86 (inactive),0.613 (inactive),0.451 (inactive)
[N-]=[N+]=NCc1ccccc1C[C@]1(C(=O)NCCN2CCOCC2)N=C(c2ccc(OCCCO)cc2)O[C@H]1c1ccccc1N=[N+]=[N-],0.281 (inactive),0.614,-2.1,-1.02 (inactive),-0.2 (inactive),0.0241 (inactive)
